NALP1 inh: inhibitors of NALP1 inflammasome in yeast; S. cerevisiae NALP1/ASC/caspase-1 growth, X-gal OD620, 72 h; inhibition, % at 10 µM; hit rate 0.61% among 280,000; AID 2071; in the data active means inhibition mostly above about 24%, no sharp cut-off; inactive means mostly below about 32%
APOBEC3G inh: blocks human APOBEC3G single-stranded DNA deamination | recombinant A3G, ssDNA deamination FAM/TAMRA fluorescence | inhibition, % at 20 µM | hit rate 0.28% among 330,000;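 active means inhibition of at least 40% at 20 µM, with no more than 30% in the related APOBEC3A deaminase screen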
Target sequence (Q9HC16 whole entry, looked up): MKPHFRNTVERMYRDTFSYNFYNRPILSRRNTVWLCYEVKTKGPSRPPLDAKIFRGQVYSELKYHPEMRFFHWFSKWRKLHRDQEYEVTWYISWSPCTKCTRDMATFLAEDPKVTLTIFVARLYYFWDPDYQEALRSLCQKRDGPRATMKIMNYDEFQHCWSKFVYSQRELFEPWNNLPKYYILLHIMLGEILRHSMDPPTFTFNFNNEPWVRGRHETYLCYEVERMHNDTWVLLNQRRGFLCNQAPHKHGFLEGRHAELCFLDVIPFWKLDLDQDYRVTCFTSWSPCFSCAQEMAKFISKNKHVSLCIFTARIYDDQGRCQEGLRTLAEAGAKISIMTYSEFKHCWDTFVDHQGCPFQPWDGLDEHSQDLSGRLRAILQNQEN
APOBEC3A inh: human APOBEC3A DNA deaminase inhibition; recombinant A3A, FAM/TAMRA ssDNA deamination fluorescence; inhibition, % at 20 µM; AID 493011; hit rate 0.41% among 330,000;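 active means at least 40% inhibition at 20 µM here, with at most 30% in a related deaminase screen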
Target sequence (P31941 whole entry, looked up): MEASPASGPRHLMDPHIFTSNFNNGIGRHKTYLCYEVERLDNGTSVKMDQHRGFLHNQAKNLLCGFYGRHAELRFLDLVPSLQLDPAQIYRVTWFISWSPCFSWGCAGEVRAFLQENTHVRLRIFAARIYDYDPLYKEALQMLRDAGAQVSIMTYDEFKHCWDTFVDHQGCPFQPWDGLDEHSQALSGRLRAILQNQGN
PolyA inhibitor: yeast polyadenylation inhibition; S. cerevisiae SKY197-pL101 polyadenylation reporter, beta-gal luminescence; efflux-impaired pdr1/pdr3 knockout yeast; score 100 = 6 SD above DMSO; activity score, % at 12 µM; hit rate 0.02% among 300,000;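 active means lowest replicate activity score at least 50, where 100 means six control SD above control mean; inconclusive means lowest score under 50 but half or more replicates reach 50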;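 further: yeast exposed to compound for 9 h at 30 °C; higher score means more reporter readthrough which indicates perturbed polyadenylation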
A3A conf: APOBEC3A (human) deaminase inhibition, confirmed; hit rate 63% among 1,400; inhibition, % at 20 µM; shares compounds with APOBEC3A inh; recombinant A3A, ssDNA deaminase UDG fluorescence assay; AID 493151;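 active means inhibition reaching a set limit, 80% of the first screen's cutoff, at 20 µM in any replicate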
UDG A3A counter: inhibits UDG, flagging false APOBEC3A inhibitors; 1,000 tested, under 10 active; UDG counterscreen, FAM/TAMRA uracil oligo fluorescence; inhibition, % at 20 µM; shares compounds with APOBEC3A inh; call rule not given here
Hits are given with their value; - = inactive; ? = inconclusive; . = no result shown. Only some compounds are listed: those with a hit (about 1.2% of all), similar ones and a draw of the others.

SMILES | NALP1 inh | APOBEC3G inh | APOBEC3A inh | PolyA inhibitor | A3A conf | others
COc1ccccc1N1CCN(C2CCCN(C(=O)COc3ccccc3Cl)C2)CC1 (stereo unspecified) | - | - | - | - | .
CCOc1cc(CNCCc2c[nH]c3ccccc23)cc(Cl)c1OCC | 53.6 | - | - | - | .
C[C@H]1CC[C@@]2(C)[C@@H](CC[C@@H]3[C@@H]2CC[C@]2(C)[C@@H](O)CC[C@@H]32)C1 | . | - | - | - | .
CC(C)COc1ccc(Cc2c(O)[nH]c(=S)[nH]c2=O)cc1 | - | - | - | - | .
CCCCCCC[n+]1ccc(-c2cc[n+](CCCCCCC)cc2)cc1 | - | - | 57.9 | - | 74.5 | UDG A3A counter=-
CC(C)(C#CCCCCC#CC(C)(C)[N+](C)(C)C)[N+](C)(C)C | - | - | 50.8 | - | 46.1
COc1cc2c(cc1O)C[C@H]1NCCc3cc4c(c-2c31)OCO4 | - | - | 60.8 | - | 34.0
CCn1nc(-c2cccs2)nc2c(=O)n(C)c(=O)nc1-2 | 33.1 | . | . | . | .
CCCCOc1ccc(CCN)cc1Cl | 47.5 | - | - | - | .
C[C@@H]1CC2(CCCC[N+]2(C)C)C[C@H]1C | - | - | 81.5 | - | 67.7 | UDG A3A counter=-
COc1cccc(Oc2coc3cc(OC(=O)N(C)C)ccc3c2=O)c1 | - | - | 98.7 | - | - | UDG A3A counter=-
COc1cccc(CNCCc2ccc(F)cc2)c1 | - | - | - | - | .
N#CCCn1cc(C(=O)NCc2ccccc2)c(-c2ccccc2)n1 | - | - | - | - | .
C[N+]12CCC(CC1)C(C#N)(N1CCOCC1)C2 (stereo unspecified) | - | - | 46.3 | - | 80.7 | UDG A3A counter=-
CCOc1c(Cl)cc(CNCCc2c[nH]c3ccccc23)cc1OC | - | - | - | - | .
COC(=O)C1=C(c2cc3ccccc3s2)C[C@@H]2CC[C@H]1N2C(=O)N1CCOCC1 | . | - | - | - | .
CN(C)C(=O)Oc1ccc2c(=O)c(Oc3ccccc3Br)coc2c1 | - | - | - | - | .
C[C@]12CC(=O)CC1CCC1C2CC[C@@]2(C)C1CC[C@@H]2O (stereo partly specified) | 42.0 | - | - | - | .
O=Cc1cn(Cc2c(F)cccc2Cl)c2ccccc12 | - | - | - | - | .
CC[N+](CC)(CC)CC | - | - | - | - | .
Cc1ccc(S(=O)(=O)N2CC2(C)CCl)cc1 (stereo unspecified) | - | - | - | - | .
CCCC[N+]12CCC(CC1)C(=C(c1ccccc1)c1ccccc1)C2 | - | - | 97.4 | - | 71.0 | UDG A3A counter=-
CNC(=O)N(C)c1ccc(C(O)(C(=O)OC)C(F)(F)F)cc1 (stereo unspecified) | 42.3 | - | - | - | .
Brc1ccc2c(c1)C(OC1CN3CCC1CC3)c1ccccc1CS2 (stereo unspecified) | 57.3 | - | - | - | .
Fc1ccc(CCNCc2cccc(Cl)c2)cc1 | 40.6 | - | - | - | .
SMILES | NALP1 inh | APOBEC3G inh | APOBEC3A inh | PolyA inhibitor | A3A conf | others
O=C1NC(=O)N(c2ccc3c(c2)OCO3)C(=O)/C1=C/c1ccc(N2CCCCC2)o1 | - | - | - | - | .
C[C@]12CCC(=O)C[C@@H]1CC[C@@H]1[C@@H]2CC[C@]2(C)[C@@H](O)CC[C@@H]12 | . | - | - | . | .
Cc1nc2ccc(Cl)cc2c(=O)n1-c1cccc(Cl)c1 | - | - | - | - | .
C=C1C(O)(c2ccccc2)C2CC[N+]1(C)CC2 (stereo unspecified) | - | - | 76.3 | - | 74.4 | UDG A3A counter=-
Cc1cc(/C=C2\C(=O)NC(=O)N(c3ccc(Br)cc3)C2=O)c(C)n1-c1cc(C(=O)O)cc(C(=O)O)c1 | - | - | - | - | .
CC(C)[N+](C)(CCC(C(N)=O)(c1ccccc1)c1ccccc1)C(C)C | - | - | 67.7 | - | 82.7 | UDG A3A counter=-
CC1CC(OC(=O)c2ccccc2)(c2ccccc2)C(C)CN1C (stereo unspecified) | 33.3 | - | - | - | .
C[C@]12CCC3C(C(=O)C[C@H]4C[C@@H](O)CC[C@]34C)C1CCC2=O (stereo partly specified) | . | - | - | . | .
CCN(CC)c1ccc(/C=C/[N+](=O)[O-])cc1 | - | - | - | - | .
Cc1c(C)c2ccc(OCC(=O)N3C[C@H]4C[C@@H](C3)c3cccc(=O)n3C4)cc2oc1=O | 40.3 | - | - | - | .
CC(C)Oc1ccc(CCN)cc1Cl | 44.1 | - | - | - | .
COc1ccccc1OP(=O)(Nc1cccnc1)Oc1ccccc1OC | - | - | - | - | .
CCC(=O)C(CCN1CCOCC1)(c1ccccc1)c1ccccc1 | . | - | - | - | .
CCN(CC)P(c1n(C)cc[n+]1C)N(CC)CC | - | - | 62.1 | - | 65.3 | UDG A3A counter=-
C[N+](C)(C)c1ccccc1 | - | - | 70.1 | - | 77.7 | UDG A3A counter=-
O=C(COC(=O)Cc1ccccc1)NC(=O)NC1CCCCC1 | . | - | - | - | .
COC(=O)C1=C(c2c(C)noc2C)C[C@@H]2CC[C@H]1N2C(=O)N1CCCCC1 | . | - | - | . | .
CNC(=O)Oc1ccc2ncccc2c1 | 51.5 | - | - | - | .
Cc1ccc(NC(=O)c2cc(-c3ccccc3)n(CCCN3CCOCC3)c2C)cc1 | 37.3 | - | - | - | .
O=C(COC(=O)Cc1ccccc1)NC12CC3CC(CC(C3)C1)C2 | 24.2 | - | - | - | .
C[N+]1(CC2COC(c3ccco3)O2)CCCCC1 (stereo unspecified) | - | - | 60.1 | - | 66.3 | UDG A3A counter=-
COC(=O)C1=C(c2cccc(C#N)c2)C[C@@H]2CC[C@H]1N2C(=O)N1CCCCC1 | . | - | - | . | .
Cc1ccccc1NC(=O)c1cc(-c2ccccc2)n(CCCN2CCOCC2)c1C | - | - | - | - | .
COc1ccc(CCN)cc1O | . | - | - | ? | .
Cc1ccc(CC(=O)N2CCN(C)CC2)cc1 | - | - | - | - | .
SMILES | NALP1 inh | APOBEC3G inh | APOBEC3A inh | PolyA inhibitor | A3A conf | others
Cc1ccc(/C=C2/Sc3ccc(C(=O)N4CCC5(CC4)OCCO5)cc3NC2=O)cc1 | - | - | - | - | .
O=Cc1cn(Cc2ccccc2F)c2ccccc12 | - | - | 44.6 | - | -
CCN(CC)C(=O)c1ccc(NC(=O)CN2CCc3cc(OC)c(OC)cc3C2)cc1 | - | - | - | - | .
CCCc1cc(=O)oc2cc(OCC(=O)N3CCC(C(=O)O)(c4ccccc4)CC3)ccc12 | - | - | - | - | .
COC(=O)C1=C(c2ccc3ccccc3c2)C[C@@H]2CC[C@H]1N2C(=O)N1CCC(C)CC1 | . | - | - | . | .
Cc1cc(/C=C2\C(=O)NC(=O)N(c3cccc(F)c3)C2=O)c(C)n1-c1cc(C(=O)O)cc(C(=O)O)c1 | - | - | 70.3 | - | 52.9 | UDG A3A counter=-
COc1ccc2[nH]cc(CCN=C(N)N)c2c1 | - | - | 53.6 | - | 27.6 | UDG A3A counter=-
COc1cc(/C=C/[N+](=O)[O-])ccc1O | 93.6 | - | - | - | .
CCC[N+]12CCC(CC1)C(=C(c1ccccc1)c1ccccc1)C2 | - | - | - | - | .
CCOC(=O)c1cncn1[C@@H](C)c1ccccc1 | . | - | - | . | .
O=C1NC(=O)N(c2ccc3c(c2)OCO3)C(=O)/C1=C\c1ccc(-c2ccccc2C(=O)O)o1 | - | - | 76.1 | - | 65.1 | UDG A3A counter=-
